Test results published in paper PMC4336329 (PLoS ONE, 2015).
Among all 310,000 compounds or so, about 14,000 (4.5%) showed an effect of 50% or more. The effect is printed as a negative number. What follows is part of a selection rich in strong results, with near analogues and random picks from the rest.

Target: human ether-à-go-go-related gene (hERG) potassium channel (human, UniProt Q12809)
Assay: primary screen, population patch clamp on CHO cells stably expressing hERG; higher = less effect of the substance
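Also: peak tail current of the secondary pulse compared with the same well before compound.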

Sequence of human ether-à-go-go-related gene (hERG) potassium channel (Q12809 whole entry, looked up): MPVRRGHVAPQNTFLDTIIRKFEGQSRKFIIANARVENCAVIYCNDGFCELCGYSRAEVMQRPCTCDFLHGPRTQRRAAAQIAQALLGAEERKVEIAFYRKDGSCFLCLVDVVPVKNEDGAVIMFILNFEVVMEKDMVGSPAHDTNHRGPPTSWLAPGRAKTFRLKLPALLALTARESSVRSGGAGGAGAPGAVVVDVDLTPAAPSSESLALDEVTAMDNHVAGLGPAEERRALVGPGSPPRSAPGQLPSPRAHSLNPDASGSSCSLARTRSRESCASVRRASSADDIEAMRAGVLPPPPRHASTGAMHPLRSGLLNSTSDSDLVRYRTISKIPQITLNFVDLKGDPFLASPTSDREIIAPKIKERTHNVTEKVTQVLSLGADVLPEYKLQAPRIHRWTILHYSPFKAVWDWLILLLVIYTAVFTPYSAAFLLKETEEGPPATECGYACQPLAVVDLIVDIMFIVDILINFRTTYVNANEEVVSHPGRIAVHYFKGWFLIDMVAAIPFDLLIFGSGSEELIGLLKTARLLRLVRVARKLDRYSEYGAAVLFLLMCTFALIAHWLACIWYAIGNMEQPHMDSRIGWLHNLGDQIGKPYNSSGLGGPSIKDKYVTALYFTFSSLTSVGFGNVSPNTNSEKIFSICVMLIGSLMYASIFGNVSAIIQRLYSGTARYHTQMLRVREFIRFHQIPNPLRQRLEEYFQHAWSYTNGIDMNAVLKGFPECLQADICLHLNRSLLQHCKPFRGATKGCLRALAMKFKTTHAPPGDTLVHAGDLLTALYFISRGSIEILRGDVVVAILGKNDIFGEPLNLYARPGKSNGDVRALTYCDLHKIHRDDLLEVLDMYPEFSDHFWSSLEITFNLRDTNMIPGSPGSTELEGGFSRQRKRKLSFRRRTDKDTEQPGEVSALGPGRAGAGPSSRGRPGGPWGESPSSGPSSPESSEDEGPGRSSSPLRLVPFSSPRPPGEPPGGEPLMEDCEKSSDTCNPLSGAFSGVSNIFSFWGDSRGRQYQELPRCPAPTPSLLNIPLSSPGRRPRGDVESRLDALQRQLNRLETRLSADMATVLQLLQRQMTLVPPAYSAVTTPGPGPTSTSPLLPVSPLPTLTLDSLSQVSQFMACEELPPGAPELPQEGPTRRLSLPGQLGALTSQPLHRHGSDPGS

| Compound | hERG current change (%, negative = inhibition) at 10uM [%] |
| --- | --- |
| CC(=O)N1CCc2c(sc3c2c(=O)n(Cc2ccccc2)c(=O)n3CC(=O)NCC2CCCO2)C1 (centres unmarked) | -21.6 |
| O=C(O)c1cnn2c(C(F)F)cc(C3CC3)nc12 | 3.73 |
| CCOC(=O)N1CCC(NC(=O)c2ccc3c(Cl)c4c(nc3c2)CCCC4)CC1 | -36.6 |
| Cc1cc(C[n+]2cc(Cl)ccc2N)c2ncccc2c1.[Br-] | -48.1 |
| COc1ccc(C(=O)C2CCCN(C3Cc4ccccc4C3)C2)cc1OC (centres unmarked) | -76.6 |
| C/C(=N/NC(=O)CN1CCN(Cc2ccccc2)CC1)c1ccc([N+](=O)[O-])cc1 | -76.5 |
| CCN1C(=NCCOC)N[C@@H](c2cccc(F)c2)C(C(=O)OC)=C1C | -14.3 |
| COC(=O)CSc1nnc(-c2cccs2)n1-c1ccc(Cl)cc1 | -60.4 |
| COc1ccc(C(=O)c2c[nH]c(C(=O)NCCCn3ccnc3)c2)cc1 | 0.775 |
| Cl.O=C(CCN1CCCC1)Nc1ccccc1 | 4.69 |
| O=c1oc2ccccc2c2c1ncn2C1CCCCC1 | -51.7 |
| O=C(CN1CCN(c2ccccc2)CC1)N1N=CCC1c1ccccc1 (centres unmarked) | 5.51 |
| COc1ccc(-c2csc(NC(=O)c3ccc(OCC(=O)N4CCOCC4)c(OC)c3)n2)cc1 | -48 |
| CCN(CC(=O)NCc1cccs1)C(=O)COc1cccc(C(F)(F)F)c1 | -38.2 |
| COC(=O)[C@H](Cc1ccccc1)NC(=O)N1CCCCC1 | 9.93 |
| COc1ccc(-c2cn(-c3ccc(Cl)cc3)c3[n+]2CCCCC3)cc1.[Br-] | -31.9 |
| CCN1CCN(CCCN(Cc2ccco2)C(=S)Nc2ccccc2Cl)CC1 | -53.5 |
| CCCNC(=O)c1csc(Nc2cccc3ccccc23)n1 | -30 |
| CC1(C(=O)O)COC(c2ccc(Cl)cc2)OC1 (centres unmarked) | -25.3 |
| CCOc1ccc(CCNC(=O)COC(=O)c2ccc(C)c([N+](=O)[O-])c2)cc1OCC | -7.57 |
| Cc1cc(Nc2nnnn2-c2ccccc2)n(-c2ccccc2)n1 | -21.8 |
| Cc1ccc2nc(SCC(=O)N3CC(C)OC(C)C3)nc(=O)n2c1 (centres unmarked) | -13 |
| CC(C)Cc1nnc(NC(=O)CCC(=O)N2CCN(c3ccccc3F)CC2)s1 | 17 |
| CCn1ccnc1CN1CCCC(C(=O)c2ccc(SC)cc2)C1 (centres unmarked) | -58.3 |
| CS(=O)(=O)c1ccc2nc(NC(=O)c3ccc(Cl)cc3)sc2c1 | 6.42 |
| O=C(CCc1nc2sc3c(c2c(=O)[nH]1)CCCC3)N1CCN(c2ccccc2)CC1 | 2.7 |
| C=COCCn1c(=N)n(CCC)c2ccccc21.Cl | -28.3 |

| Compound | hERG current change (%, negative = inhibition) at 10uM [%] |
| --- | --- |
| CC(C)c1ccc(OCc2cccc(C(=O)N/N=C/c3cccnc3)c2)cc1 | -5.29 |
| CCCn1c(NCc2cccs2)nc2ccccc21 | -29.3 |
| COc1ccc(-c2cc(C(=O)NCC3CCCO3)c3cc(C)ccc3n2)cc1 (centres unmarked) | -3.03 |
| CCCCNC(=O)/C(=C\c1ccc([N+](=O)[O-])o1)NC(=O)c1ccccc1 | -39.8 |
| O=C1NC(=O)N(Cc2ccccc2)C1=O | 26.4 |
| CC(O)CNc1nc2ccccc2n1-c1ncnc2sc3c(c12)CCC3 (centres unmarked) | -55.5 |
| CCOC(=O)C1CCCN(C(=O)c2cc(-c3ccc(C)cc3)nc3ccccc23)C1 (centres unmarked) | -37.6 |
| CCOC(=O)c1c(C)[nH]c(C(=O)Nc2ccc(C)c(Cl)c2)c1C | 10.8 |
| COc1ccc(C(C(=O)NC2CCCC2)N(C(=O)c2ccoc2C)c2ccccc2)cc1 (centres unmarked) | -3.9 |
| COc1ccc(CNC(=O)c2ccc(N3CCC4(CC3)CC(c3ccc(Cl)cc3)=NO4)c([N+](=O)[O-])c2)cc1 | 9.12 |
| CCOc1ccc(C(=O)N2CCCC(c3nc(-c4ccc(C)o4)no3)C2)cc1 (centres unmarked) | -60.2 |
| Cc1ccc2c(c1)C1CN(C)CCC1N2S(=O)(=O)c1ccc(C#N)cc1 (centres unmarked) | -72.8 |
| Cc1ccc2cc(CN(CC3CCCO3)C(=S)NCc3ccco3)c(=O)[nH]c2c1C (centres unmarked) | -40.8 |
| COc1ccc(S(=O)(=O)N2CCCCC2)cc1NC(=O)c1cccs1 | 32.3 |
| COC(=O)NNC(=O)C1CCC(C)CC1 (centres unmarked) | -27.2 |
| Cc1cc(NC(=O)c2c(-c3c(Cl)cccc3Cl)noc2C)n(C)n1 | 16 |
| COCCNC(=O)CN(C(=O)CCC(=O)Nc1ccccn1)c1ccc(F)c(Cl)c1 | 4.59 |
| S=C(NCC1CCCO1)Nc1ccccc1 (centres unmarked) | 25.5 |
| COc1cccc(CN2CCC(C(=O)N3CCN(c4ccccc4F)CC3)CC2)c1 | -53 |
| Cc1ccccc1C(C(=O)NC1CCCCC1)N(C(=O)CNC(=O)c1ccco1)c1cccnc1 (centres unmarked) | 6.3 |
| Cc1n[nH]c(C)c1S(=O)(=O)N(C)Cc1ccco1 | 2.13 |
| CC(O)CN(Cc1ccc(Cl)cc1)CC(C)O (centres unmarked) | 7.61 |
| CCOC(=O)c1[nH]c(C)c(C(=O)OCC(=O)N(Cc2ccccc2)C(C)C)c1C | -15.8 |
| O=C(COC(=O)c1cnccn1)Nc1ccc(Cl)cc1C(F)(F)F | 0.684 |
| Cc1ccc2c(c1)N(C(=O)CCC(=O)N1CCN(c3ccccc3)CC1)CCO2 | -43.8 |
| S=C(NCCN1CCOCC1)Nc1ccc(Br)cc1 | 5.71 |
